Reference: PubChem BioAssay (NCI)
Compounds without any hit were thinned out: in the full panel of roughly 83,000, 20% have a hit.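 Single-dose data. Exposure time 48 hours. Values below 10 considered active.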 Unmarked numbers belong to inactive results. The source made the active and inactive calls.

Key:
Experiment in all cases: NCI-60 one-dose screen, 48 h (100 = growth as untreated, 0 = no growth, -100 = all killed)
Conditions in all cases: 10 µM unless noted
[1] = tested on: NCI-H23 lung
[2] = tested on: NCI-H226 lung
[3] = tested on: NCI-H322M lung
[4] = tested on: HOP-62 NSCLC
[5] = tested on: NCI-H460 lung
[6] = tested on: HOP-92 NSCLC
[7] = tested on: NCI-H522 lung
[8] = tested on: A549/ATCC NSCLC
[9] = tested on: 786-0 renal
[10] = tested on: COLO 205 colon
[11] = tested on: DU-145 prostate
[12] = tested on: MALME-3M melanoma
[13] = tested on: MDA-MB-231 breast
[14] = tested on: RXF 393 renal
[15] = tested on: SF-268 CNS
[16] = tested on: SF-295 CNS
[17] = tested on: SF-539 CNS
[18] = tested on: UACC-257 melanoma
[19] = tested on: M14 melanoma
[20] = tested on: K-562 leukemia

| Compound | growth [1] | growth [2] [%] | growth [3] [%] | growth [4] | growth [5] | growth [6] | growth [7] | growth [8] | growth [9] | growth [10] | growth [11] | growth [12] | growth [13] | growth [14] | growth [15] | growth [16] | growth [17] | growth [18] | growth [19] | growth [20] [%] |
| --- | --- | --- | --- | --- | --- | --- | --- | --- | --- | --- | --- | --- | --- | --- | --- | --- | --- | --- | --- | --- |
| COc1cccc2c1c(C(=O)C(=O)Nc1ccn[nH]1)cn2Cc1ccc(F)cc1 | 96.4% | 76.4 | 97.8 | 103% | 77.6% | 87% | 96.8% | 86.3% | 92.4% | 103% | 104% | 112% | 109% | 99.8% | 100% | 143% | 99.5% | 104% | 101% | – |
| O=C(O)C(Cl)(Cl)C(F)(F)F | 100% | 106 | 106 | 111% | 102% | 95.1% | 102% | 106% | 99.1% | 124% | 108% | 105% | 102% | – | 99.3% | 99.9% | 102% | 105% | 105% | – |
| Cc1sc2c(c1C)C(c1ccc(Cl)cc1)=N[C@@H](CC(=O)OC(C)(C)C)c1nnc(C)n1-2 | 28.5% | 71.8 | 37.3 | 36.8% | 39.9% | 21.2% | 2.71% (active) | 37.9% | 46% | 19.3% | 57% | 57% | 42.8% | – | 51% | 37.6% | 37.5% | 58.1% | 43% | – |
| O=C(Nc1ccc(Br)cc1)c1cc(Br)cc(Br)c1O | -14.1% (active) | 10.6 | 13.7 | -4.33% (active) | -25.3% (active) | -30.7% (active) | -3.18% (active) | 6.64% (active) | -12.3% (active) | 102% | – | -12% (active) | -22.4% (active) | -9.8% (active) | 32.3% | -8.2% (active) | 8.02% (active) | -17.1% (active) | 1.78% (active) | 96.9 |
| COc1ccc(/C=C\c2cc(OC)c(OC)c(OC)c2)cc1NC(=O)/C=C/c1cc(OC)c(OC)c(OC)c1 | 25.7% | 46.8 | 55.1 | 45.5% | 55.2% | 55.5% | 34.3% | 56.6% | 39.9% | 42.1% | 95.2% | 58% | 63.9% | 1.99% (active) | 61.1% | 12.5% | 44.5% | 70.6% | 31.6% | – |
| O[C@H](CN1CC1)[C@@H](O)CN1CC1 | 65.8% | 79.7 | 103 | 61.8% | 15.5% | 87% | 93.9% | 66.3% | 43.2% | 76.7% | 39.5% | – | 109% | 77.2% | 45.5% | 19.6% | 24.6% | 86.3% | 48.9% | 65.9 |
| COc1ccc(/C=C/c2cc(OC)c(OC)c(OC)c2)cc1NC(=O)/C=C/c1ccc(F)cc1 | 6.1% (active) | 36.6 | 55.5 | 24.9% | 14.6% | 93.1% | -8.36% (active) | 38% | 37.8% | -26.3% (active) | 10.1% | 42.7% | 56.1% | -19.1% (active) | 45.2% | -2.11% (active) | -0.885% (active) | 59.3% | 13.4% | – |
| ClCCN(CCCl)c1ccc(/C=N\N=C\c2ccc(N(CCCl)CCCl)cc2)cc1 | 62% | 28.9 | 74.2 | 39.1% | 14.7% | 76.7% | 11.1% | 13.6% | 31.7% | 37.4% | 42.4% | 109% | 64.9% | – | 40.7% | 10.7% | 1.3% (active) | 31% | 12.9% | – |
| CC(=O)OC[C@]1(C)C=C2C(=O)[C@](C)(O)C3(CC3)C(C)=C2[C@H]1OC(=O)N(C)CCN(C)C(=O)OC(C)(C)C | -17.8% (active) | 24.7 | 12.4 | -19.9% (active) | 0.38% (active) | -13.4% (active) | -47% (active) | 4.55% (active) | 0.73% (active) | -66.8% (active) | 3.6% (active) | -44% (active) | 4.31% (active) | -68.2% (active) | 7.08% (active) | 6.27% (active) | -37.1% (active) | 33.7% | -29.4% (active) | – |
| CNCc1cccnc1 | 104% | 101 | 113 | 114% | 114% | 108% | 84.2% | 97.6% | 107% | 122% | 111% | 124% | 126% | 121% | 104% | 95.5% | 112% | 105% | 117% | – |
| COc1cc([N+](=O)[O-])c2nc(C)ccc2c1[N+](=O)[O-] | 105% | 104 | 139 | 132% | 115% | 96.3% | 87.2% | 107% | 105% | 77.6% | 84.9% | 88% | 94.4% | 88.2% | 98% | 132% | 118% | 101% | 92.5% | – |
| CCc1ccccc1[C@@H]1C[C@]2(C)CCO[C@@H]2OO1 | 104% | 102 | 105 | 98.2% | 107% | 92.7% | 104% | 96.8% | 101% | 118% | 105% | 110% | 103% | 112% | 98.3% | 101% | 111% | 96.7% | 104% | – |
| NC(=Nc1ccccc1)N[N+](=O)[O-] | 93.7% | 90.1 | 109 | 104% | 105% | 118% | 115% | 107% | 113% | 107% | 111% | 103% | 115% | 95.2% | 102% | 113% | – | 112% | 99.9% | – |
